Assay results as given in PubChem BioAssay (EPA / NIEHS).
Records with an inconclusive call do not appear. Activity calls are given as the source filed them. Rule for the calls: active = hit-call score of the fitted dose curve at least 0.9, where 1 is the maximum; inconclusive = response in the unintended direction; inactive = score below 0.9.

Experiment: CCTE_Simmons_CellTiterGLO_HEK293T: Viability Assessment in CCTE's Assays for Thyroperoxidase (TPO) Inhibition, Simmons Lab (AID 2283665);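 for AC50: cells exposed to compound for 24 h before readout; actives reduce ATP signal below DMSO vehicle meaning cytotoxicity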
Procedure: CCTE_Simmons_CellTiterGLO_HEK293T is a cell-based, single-readout assay that uses HEK293T, a human kidney cell line, with measurements taken at 24 hours after chemical dosing in a 384-well plate.CCTE_Simmons_CellTiterGLO_HEK293T is the assay component measured from the CCTE_Simmons_CellTiterGLO_HEK293T assay. It is designed to make measurements of ATP content, a form of viability reporter, as detected with bioluminescence signals by Luciferase-coupled ATP quantitation technology. This is a secondary cytotoxicity assay to CCTE_Simmons_AUR_TPO to estimate a cellular tolerance limit.Data from the assay component CCTE_Simmons_CellTiterGLO_HEK293T was analyzed at the endpoint, CCTE_Simmons_CellTiterGLO_HEK293T, in the positive analysis fitting direction relative to DMSO as the negative control and baseline of activity. Using a type of viability reporter, measures of ATP content for loss-of-signal activity can be used to understand the viability. This assay was run in parallel with aeid 1508 as a means of indicating the range of chemical cytotoxicity or reactivity. To generalize the intended target to other relatable targets, this assay endpoint is annotated to the cell cycle intended target family, where the subfamily is cytotoxicity.
Human HEK293T cells (GenHunter; Nashville, Tennessee) were seeded overnight in 384-well, solid white assay plates (Greiner, BioExpress) at a density of 10 000 cells per well in 65 ul Dulbecco's Modified Eagle Medium (Life Technologies; Carlsbad, California) supplemented with 1% fetal bovine serum (HyClone; Logan, Utah). Test compounds were administered using the HDRT as described earlier to achieve a 0.5% final DMSO concentration. Cells were then incubated at 37C for 24 hr in a humidified 5% CO2 incubator. Cell Titer Glo (Promega; Madison, WI) reagent (25 ul) was then added by the BioTek MicroFlo and microplates were incubated at room temperature in the dark for 20min. Plates were read on a plate reader (FLUOStar Optima) using an endpoint luminescence protocol (top read). Three biological replicates of technical singles were run for every chemical concentration tested. A titrated range of DCNQ served as a positive control on each plate of the cytotoxicity screening assay.Test chemicals were administered as a titrated series of 8 concentrations from 5 nM up to 87.5 uM [final] for 24 hours prior to single endpoint detection. Three biological replicates of technical singles were run for every chemical concentration tested. Dimethylsulfoxide [DMSO] was used as the vehicle control. Dichlone [DCNQ] was used as the positive control and was administered as a titrated series of 8 concentrations from 1 nM up to 100 uM [final].

SMILES | outcome | AC50
Sc1ccccc1 | inactive | 
CC(C)(c1ccccc1)c1ccc(O)cc1 |  | 12.2 µM (active)
O=C(O)C(F)(F)C(F)(F)C(F)(F)C(F)(F)C(F)(F)C(F)(F)C(F)(F)C(F)(F)F |  | 21.8 µM (active)
CCCCCCCCCC[N+](C)(C)CCCCCCCCCC |  | 3.92 µM (active)
O=C(NC(=O)c1c(F)cccc1F)Nc1cc(Cl)c(OC(F)(F)C(F)F)c(Cl)c1 | inactive | 
Clc1ccc(C(Cl)(Cl)Cl)cc1 | inactive | 
CCCCCCCCOC(=O)c1ccccc1C(=O)OCCCCCCCC | inactive | 
COc1ccc(O)c(C(C)(C)C)c1 |  | 60.5 µM (active)
Cc1ccccc1CO[C@@H]1C[C@@]2(C(C)C)CC[C@]1(C)O2 |  | 21.6 µM (active)
COS(=O)(=O)OC | inactive | 
Cc1ccc(O)c(C)c1 | inactive | 
Oc1c(Cl)c(Cl)c(Cl)c(Cl)c1Cl | inactive | 
O=C(O)C(F)(F)C(F)(F)C(F)(F)C(F)(F)C(F)(F)C(F)(F)C(F)(F)C(F)(F)C(F)(F)F |  | 38.3 µM (active)
CCOP(=S)(OCC)SCSC(C)(C)C |  | 20.9 µM (active)
CCCCCCCCCc1ccc(O)cc1 |  | 15.7 µM (active)
C[C@]12CCC(=O)C=C1CC[C@@H]1[C@@H]2CC[C@]2(C)C(=O)CC[C@@H]12 | inactive | 
c1ccc(-c2ccccc2)cc1 |  | 34.5 µM (active)
Oc1ccc(C(c2ccc(O)cc2)(C(F)(F)F)C(F)(F)F)cc1 |  | 11 µM (active)
CCC(=O)O[C@H]1CC[C@H]2[C@@H]3CCC4=CC(=O)CC[C@]4(C)[C@H]3CC[C@]12C |  | 9.47 µM (active)
CCC(C)(c1ccc(O)cc1)c1ccc(O)cc1 |  | 37.4 µM (active)
CC(c1ccc(O)cc1)(c1ccc(O)cc1)c1ccc(O)cc1 |  | 36.9 µM (active)
